Bioassay records (PubChem)
D2 ag-1 – D2 dopamine receptor (human) agonism; P14416; HEK293 T-REx D2 cells, calcium flux agonist mode; activation, % at 2 µM; 0.53% of 340,000 active;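 active means activation over 3 SD above normal in the single-dose calcium agonist read, cut at about 30% in these data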; further: 0% is about no effect
Target sequence (P14416 whole entry, looked up): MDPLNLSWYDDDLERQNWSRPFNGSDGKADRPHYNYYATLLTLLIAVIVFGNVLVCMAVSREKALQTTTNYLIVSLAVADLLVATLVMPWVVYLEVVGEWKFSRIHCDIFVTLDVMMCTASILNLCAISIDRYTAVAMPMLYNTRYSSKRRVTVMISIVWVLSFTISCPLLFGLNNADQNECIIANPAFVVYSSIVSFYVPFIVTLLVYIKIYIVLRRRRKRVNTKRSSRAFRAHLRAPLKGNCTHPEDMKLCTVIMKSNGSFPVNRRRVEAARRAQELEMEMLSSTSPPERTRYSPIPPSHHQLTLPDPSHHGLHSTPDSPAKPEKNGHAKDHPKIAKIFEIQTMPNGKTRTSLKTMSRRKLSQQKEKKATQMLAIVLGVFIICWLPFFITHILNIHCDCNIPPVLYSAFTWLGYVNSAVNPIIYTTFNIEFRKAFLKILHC
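Agonism is scored from calcium flux in a force-coupled, inducible HEK293 cell line expressing D2, read kinetically for 180 s after compound addition against dopamine controls.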
D2 antag – antagonists of human D2 dopamine receptor. P14416. HEK293 TREx D2 cells, calcium flux, dopamine EC80. inhibition, % at 10 µM. 2% of 340,000 active. AID 485344; in the data active means inhibition above about 30%; inactive means below that, where a call was filed; further: 0% is about no effect
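Calcium mobilization kinetics were recorded at 1 s intervals in tetracycline-induced HEK293 T-REx D2 cells, first for 180 s after compound addition and then 180 s after EC80 dopamine.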
D2 PAM-1 – D2 dopamine receptor (human) potentiation. P14416. HEK293 T-REx D2, calcium flux, EC20 dopamine potentiation. potentiation, % at 10 µM. 0.34% of 340,000 active. AID 485347;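 active means potentiation over 3 SD above the plate norm, cut at about 30% in these data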; further: 0% is about no effect
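Calcium flux readout, no-wash dye, 1 read/s. Inducible HEK293 Trex D2 line, overnight 30 C. Compound alone 180 s (agonist flags), then EC20 dopamine, another 180 s to score potentiation.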
D2 PAM-2 – human D2 receptor positive allosteric modulation. potentiation, % (test concentration not listed). DiscoveRx D2 beta-arrestin cells, luminescence, 90 min; 100% = 57 uM dopamine signal. AID 624464. 0.23% of 360,000 active; in the data active means potentiation above about 50%; inconclusive means mostly about 30% to 49%
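PathHunter D2 cells, attached overnight at 37 deg C, received compound in DMSO plus dopamine at EC20 (50 nM final) for 90 min at 37 deg C. Beta-arrestin recruitment was read as luminescence after 1 h with detection reagent at ambient temperature.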
D2 ag-2 – human D2 receptor agonism in beta-arrestin assay. P14416. DiscoveRx PathHunter D2 beta-arrestin, luminescence, 90 min; 100% = 57 uM dopamine signal. activation, % (no concentration beside the values). 0.084% of 360,000 active. AID 624465; in the data active means activation above about 40%; inconclusive means between about 15% and that limit
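Agonist mode: compounds alone added to overnight-plated D2 PathHunter cells for 90 min at 37 C, with 57 uM final dopamine (EC100) defining full response. Beta-arrestin recruitment detected by chemiluminescent reagent, read after 1 h at ambient temperature.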
Active calls of the source: *; ? = inconclusive; . = not tested or not shown. In the library only some 2.4% were active in any assay of this set; here they are far more common.

SMILES	D2 ag-1	D2 antag	D2 PAM-1	D2 PAM-2	D2 ag-2
CC1(C)Cc2c(sc3nc(SCC(=O)NCc4ccco4)n(-c4ccccc4)c(=O)c23)CS1	1	30*	-3	-9	1
Cc1ccc(-c2c[n+](Cc3ccc(Cl)c(Cl)c3)c3n2CCC3)cc1	1	30*	-28	-40	-3
O=C(O)c1ccc(N/N=C/c2ccnc3ccccc23)cc1	0	40*	-5	-5	-8
COc1cccc(-c2noc(N)c2C#N)c1	0	-1	3	?	?
COc1ccc(N2CCN(C(=O)C34CCC(C)(C(=O)C3)C4(C)C)CC2)cc1 (stereo unspecified)	0	37*	4	-5	-1
N#C/C(=C\c1ccc(O)c([N+](=O)[O-])c1)C(=O)NCc1ccccc1	-1	4	4	-23	-6
CCC(C)Sc1nc2c(c(=O)[nH]c(=O)n2C)n1CC(O)COc1ccccc1C (stereo unspecified)	0	30*	-6	-2	-2
c1ccc(-c2nnc(CN3CCCCC3)o2)cc1	2	4	-3	-10	-9
COc1ccc(C(=O)N/C(=C\c2ccccc2)C(=O)Nc2ccc(C(=O)NCC(=O)O)cc2)cc1	0	-5	1	-12	-4
Cc1ccc(NC2CCCN(C(=O)c3cccnc3)C2)cc1C (stereo unspecified)	0	36*	14	-4	3
CNC(=S)N/N=C/c1ccccc1OCC(=O)O	2	31*	14	-5	-3
O=C(c1ccco1)N1CCN(Cc2nnc(-c3ccccc3F)o2)CC1	-2	-15	35*	-2	2
COc1ccc(C(CNc2ccc(S(=O)(=O)N3CCN(C)CC3)cc2[N+](=O)[O-])N(C)C)cc1 (stereo unspecified)	1	5	-15	-2	-3
C/C(=N\NC(=O)CC#N)c1ccc(Oc2ccccc2)cc1	1	5	39*	-3	-3
COc1ccccc1N1CCN(C2CCC(C)CC2)CC1 (stereo unspecified)	0	11	-38	-2	-4
Cc1ccccc1NC(=O)C1(C)Cc2ccccc2C(=O)O1 (stereo unspecified)	2	-10	33*	-6	-2
CCC/C=C/c1ccc(CN2C(C)C(=O)N(Cc3cn(CCC4OCCCO4)nn3)CCS2(=O)=O)cc1 (stereo unspecified)	.	.	.	.	0
CCN(C(=O)COC(=O)c1c(-c2ccccc2)noc1C)c1c(N)n(Cc2ccccc2)c(=O)[nH]c1=O	.	.	.	-8	1
Cc1cccc(-c2nnc(SCC(=O)c3ccc(O)cc3O)n2C)c1	-1	21	-7	-6	-2
CC(=O)N1c2ccc(S(=O)(=O)N(C)C3CCCCC3)cc2CC1C (stereo unspecified)	0	-7	30*	-11	-2
COc1ccc(/C=C(/NC(=O)c2ccccc2)C(=O)N2CCCC2)cc1	0	5	3	-2	-1
O=C(Nc1cccnc1)c1cc(-c2ccc(Cl)cc2Cl)on1	1	35*	7	-2	3
CC/C(=N\NC(N)=O)c1ccc(OC)c(OC)c1	-1	38*	5	-14	-6
CSc1ccccc1NC(=O)c1ccc(CN2CCOCC2)cc1	-1	4	-4	-11	-1
Cc1ccc(C(=O)OC2CCOC2=O)cc1NC(=O)c1ccco1 (stereo unspecified)	1	35*	-10	2	-1
SMILES	D2 ag-1	D2 antag	D2 PAM-1	D2 PAM-2	D2 ag-2
COc1ccc(Cl)cc1-c1nc(SCC(=O)NCC2CCCO2)n[nH]1 (stereo unspecified)	.	.	.	0	0
Cc1ccc(CNCCCSc2nc(C)cc(C)n2)cc1	0	63*	-14	-3	-4
CCCCCc1cc(=O)oc2c(C(CCN3CCN(c4ccccc4)CC3)c3ccc4c(c3)OCO4)c(OC)cc(OC)c12 (stereo unspecified)	17	50*	-9	2	14
Cc1ccc(C(=O)Nc2cccc(C(F)(F)F)c2)cc1NC(=O)c1c[nH]c2cc(C(F)(F)F)ccc2c1=O	.	.	.	-3	1
CCC(C)c1ccccc1N1CC(C(=O)N2CCN(c3ccccc3)CC2)CC1=O (stereo unspecified)	.	.	.	10	-1
Cc1ccc(NC(=O)C2CCCN(S(=O)(=O)c3c(C)noc3/C=C/N(C)C)C2)c(C)c1 (stereo unspecified)	0	17	-3	-17	-1
CC(=O)Nc1sc(N/N=C/c2ccccc2F)nc1-c1ccc(C)cc1	-2	5	-2	15	41*
CCN(CC)S(=O)(=O)c1ccc(C)c(NC(=O)CN(C)C)c1	0	5	1	-15	0
CCCc1nn2c(=O)cc(COC(=O)c3cccc(NC(=O)c4ccc(OCC)cc4)c3)nc2s1	0	.	1	.	.
NC(=O)c1ccccc1NC(=O)CN1CCOCC1	-1	31*	13	-1	-1
COC(=O)[C@@]1(Cc2ccc(OC)cc2)[C@@H]2C(=CC(=O)[C@H]2CC(=O)C(=O)N(C)C)CN1C(=O)c1ccccc1	1	-11	5	1	-2
Cn1c(N)c(C(=O)CSc2nnnn2-c2ccccc2)c(=O)n(C)c1=O	7	39*	-13	1	2
Cc1ccc(OCCOCCN2CCCCC2)c([N+](=O)[O-])c1	0	-6	-1	-6	-1
O=C(N/C(=C\c1ccco1)C(=O)N1CCCC(CO)C1)c1ccccc1 (stereo unspecified)	0	4	4	-11	-3
CCN(CC)CCn1c2ccccc2c2nc3ccccc3nc21	0	-3	-8	-28	-4
CCCc1cc(=O)n2nc(N3CCC(C(=O)Nc4c(F)c(F)c(F)c(F)c4F)CC3)sc2n1	1	38*	-1	-4	3
CCN1C(=O)/C(=C/c2ccc(N3CCCC3)cc2)NC1=S	59*	8	-17	-11	1
CC(=O)[C@@H]1[C@@H](C(=O)c2ccccc2)[C@]2(C(=O)Nc3ccccc32)[C@H]2C=Cc3cc(F)ccc3N12	2	7	12	-4	-2
COc1cc(C2C(C#N)=C(N)Oc3n[nH]c(-c4cccnc4)c32)ccc1OCC(N)=O (stereo unspecified)	1	30*	-5	-8	-4
CC(=O)Nc1ccc(NC(=O)CCS(=O)(=O)c2ccc3c(c2)oc(=O)n3C)cc1	0	0	-9	-10	-2
O=C(CCNS(=O)(=O)c1ccc(Br)cc1)NCc1cccs1	-2	-2	11	0	-2
COc1ccc(S(=O)(=O)N(C)C)cc1NC(=O)CCCSc1ccccc1	-1	48*	.	-19	-4
CC(C)c1ccc(OCc2cc(=O)n3c(-c4ccccc4)csc3n2)cc1	-1	.	24	.	.
O=C(CCC(=O)Nc1nnc(C2CCCCC2)s1)Nc1ccccc1	-1	16	-4	-4	-6
c1ccc(Cn2nnc3c(N4CCc5ccccc54)ncnc32)cc1	1	-18	36*	-20	-1
